Source: PubChem BioAssay (NCATS)
Where “and” joins values, the source holds several entries; their conditions need not be identical. Identical values can stand only once. Inconclusive results are not listed. Calls of active or inactive are those of the source. Unless noted, the rule behind the calls is not given here.

Experiments:
[1] = qHTS profiling of the MIPE4 collection as inhibitors of Plasmodium falciparum (3D7) proliferation (AID 743344);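 note: scaled between DMSO vehicle wells and 0.29 µM artemisinin as full inhibition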; conditions: P. falciparum 3D7 in erythrocytes, SYBR Green DNA fluorescence, 72 h; at 28.5 µM unless noted
In short: (§1)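 Parasite DNA was quantified by SYBR Green I fluorescence (ex 485, em 535 nm) after overnight lysis in saponin/Triton buffer at room temperature. Cultures at 0.3% parasitemia and 2.5% hematocrit were first exposed to compound for 72 h at 37 C; signals were normalised to artemisinin (0.29 uM) and vehicle wells.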

[2] = qHTS profiling of the MIPE4 collection as inhibitors of Plasmodium falciparum (DD2) proliferation (AID 743345); conditions: P. falciparum Dd2 in erythrocytes, SYBR Green DNA, 72 h; at 28.5 µM unless noted
In short: as §1

[3] = qHTS profiling of the MIPE4 collection as inhibitors of Plasmodium falciparum (DD2) proliferation (Rep 2) (AID 743346); conditions: P. falciparum Dd2 in erythrocytes, SYBR Green DNA, 72 h; at 28.5 µM unless noted
In short: as §1

[4] = qHTS profiling of the MIPE4 collection as inhibitors of Plasmodium falciparum (HB3) proliferation (AID 743347);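 note: plate controls were DMSO vehicle wells for no effect and artemisinin wells for full effect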; conditions: P. falciparum HB3 in erythrocytes, SYBR Green DNA, 72 h; at 28.5 µM unless noted
In short: as §1

[5] = High-throughput drug toxicity screening in the BPDCN cell line Gen2.2 (AID 1224824); conditions: Gen2.2 BPDCN cells; at 45.8 µM (top of the series) unless noted;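 note: cells exposed to compounds for 48 h before reading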
In short: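 CellTiter-Glo luminescence after 48 h compound exposure of Gen2.2 cells; percent activity set with DMSO as 100% and bortezomib (9.2 uM final) as 0%. Cells seeded at 500 per well, RPMI + 10% FBS, 37 °C.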

[6] = High-throughput drug toxicity screening in the BPDCN cell line Cal-1 (AID 1224825); conditions: Cal-1 BPDCN cell viability, qHTS; at 45.8 µM (top of the series) unless noted
In short: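 Percent activity derived from CellTiter-Glo luminescence, scaling DMSO to 100% and 9.2 uM final bortezomib to 0%. BPDCN Cal-1 cells (500/well, RPMI plus 10% FBS) incubated with compounds 48 hours at 37C before reading.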

[7] = qHTS assay for cell viability of the p53RE-bla HCT-116 cell line (AID 743292; active = well fitted curve in the direction sought with a large enough effect; an effect the other way counts as inactive or inconclusive; note: % is set by controls: 0 for no effect and ±100 for the full control effect; nearly all actives have a fitted effect of over 55% in size)
In short: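 Quantitative high-throughput format: compounds in DMSO were pinned onto p53RE-bla HCT-116 cells (4,000/well) and incubated 16 h at 37 C. Total intracellular ATP, read by CellTiter-Glo luminescence, reflects viable cell number.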

[8] = qHTS profiling for inhibitors of Plasmodium falciparum (HB3) proliferation (AID 743324; active = well fitted curve in the direction sought with a large enough effect; an effect the other way counts as inactive or inconclusive;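 note: 100% = DMSO vehicle wells and 0% = artemisinin-treated control wells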); conditions: Plasmodium falciparum HB3 blood-stage proliferation; at 28.7 µM (top of the series)
In short: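 SYBR Green fluorescence (485 ex/535 em) of lysed cultures, incubated overnight at room temperature in the dark, quantifies parasite DNA. Infected erythrocytes at 0.3% parasitemia and 2.5% hematocrit were exposed 72 h; values normalized to DMSO and 0.29 uM artemisinin controls.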

Compound	parasite growth, % of DMSO control [1] [%]	parasite growth remaining, % of DMSO control (lower = more inhibition) [2]	parasite growth, % of control (lower = inhibition) [3]	growth, % of control [4]	cell viability, % of control (lower = more cytotoxic) [5]	viability (% of control) [6]	Potency [7]	remaining proliferation (% of control), lower = more inhibition [8]
CC(C)Cn1cnc2c(N)nc3ccccc3c21	43.4	74.5%	32.3%	58.5%	11.8%	3.23%		
CC(C)C1CCC(C(=O)N[C@H](Cc2ccccc2)C(=O)O)CC1 (stereo partly specified)	87.2	118%		85.4%	139%	99.1%		
CN1CCN(c2c(F)cc3c(=O)c(C(=O)O)cn(CCF)c3c2F)CC1	86.6	95.4%	106%	99%	140%	98.4%		
Cc1cccc(N(C)C(=S)Oc2ccc3ccccc3c2)c1	51.5	84.1%	51.6%	50.4%	227%	79.3%		
Nc1nc(N)nc(-c2cc(Cl)ccc2Cl)n1	83.2	88.9%	128%	97.7%	126%	98%		
CCOC(=O)c1ccc(OC(=O)CCCCCN=C(N)N)cc1	93	89.5%	118%	80.6%	186%	106%		
COc1cc(NCc2ccc3nc(N)nc(N)c3c2C)cc(OC)c1OC	15.9	7.41%	10.9%	19.6%	8.74%	3.95%		
CNCC[C@H](Oc1cccc2ccccc12)c1cccs1	6.18	7.89%	14.2%	3.44%	8.39%	39.6%		
COC(=O)Nc1nc2ccc(Sc3ccccc3)cc2[nH]1	75.4	99.3%	18.7%	102%	61%	18.7%		
CC[C@H](NC(C)C)[C@H](O)c1ccc(O)c2[nH]c(=O)ccc12	96.3	107%	92.5%	96.3%	160%	121%		
CNS(=O)(=O)Cc1ccc2[nH]cc(CCN(C)C)c2c1	64.4	70.9%	75.7%	17.2%	219%	117%		
CCCOc1ccc(C(=O)OCCN(CC)CC)cc1N	100	88.7%	111%	63.6%	177%	105%		
CCc1c2c(nc3ccc(OC(=O)N4CCC(N5CCCCC5)CC4)cc13)-c1cc3c(c(=O)n1C2)COC(=O)[C@]3(O)CC	66.3	59.3%	67.7%	71.1%	21.9%	8.86%		
Cc1cccc(Nc2ccncc2S(=O)(=O)NC(=O)NC(C)C)c1	93.3	104%	125%	95.2%	90.1%	107%		
COC(=O)Nc1nc2ccc(S(=O)c3ccccc3)cc2[nH]1 (stereo unspecified)	67	82.8%	68.5%	104%	86.3%	22.2%		
COc1cccc(N(C)C(=S)Oc2ccc3c(c2)CCCC3)n1	47.9	82.7%	34.5%	24.4%	245%	76.1%		
O=P(O)(O)C(O)(Cc1cccnc1)P(=O)(O)O	71.4	99.5%	80.5%	100%	147%	125%		
NC(=O)c1cccnc1	98.2	97.3%		105%	114%	101%		
C[C@@H](CN1CC(=O)NC(=O)C1)N1CC(=O)NC(=O)C1	74.5	88.1%	105%	65.5%	147%	14.7%		
CCn1cc(C(=O)O)c(=O)c2cc(F)c(N3CCN(C)CC3)cc21	206	70.5%	52.8%	370%	85.7%	97.9%		

Compound	parasite growth, % of DMSO control [1] [%]	parasite growth remaining, % of DMSO control (lower = more inhibition) [2]	parasite growth, % of control (lower = inhibition) [3]	growth, % of control [4]	cell viability, % of control (lower = more cytotoxic) [5]	viability (% of control) [6]	Potency [7]	remaining proliferation (% of control), lower = more inhibition [8]
NC(=O)c1cccc(N)c1		95.5%		54.9%	84.2%	109%		
CNNCc1ccc(C(=O)NC(C)C)cc1		93.3%	68.8%	68.9%	284%	78.4%		
CC(=O)CC(c1ccccc1)c1c(O)c2ccccc2oc1=O (stereo unspecified)					66.7%		inactive	
COc1ccc2c(c1)c(CC(=O)OCC(=O)O)c(C)n2C(=O)c1ccc(Cl)cc1		104%		80.2%	144%	119%		
O=S(=O)(O)CCS		108%	78.8%	66.6%	25.9%	32.1%		
Nc1nc(F)nc2c1ncn2[C@@H]1O[C@H](CO)[C@@H](O)[C@@H]1O		19.5%	12%		9.4%	3.53%		
CC(C)(C#N)c1cc(Cn2cncn2)cc(C(C)(C)C#N)c1		91.9%	88.7%	66.6%	47%	105%		
CNC1CCCN(c2c(F)cc3c(=O)c(C(=O)O)cn(C4CC4)c3c2OC)C1 (stereo unspecified)		11.8%	8.93%	22.8%	106%	32.3%		
NC(=O)c1ccc2[nH]ccc2c1		90.8%	122%	57.5%	140%	90.6%		
CNS(=O)(=O)CCc1ccc2[nH]cc(C3CCN(C)CC3)c2c1		87.2%		92.7%	238%	23.9%		
CN(C)CCc1c[nH]c2ccc(C[C@H]3COC(=O)N3)cc12	107	92.5%		91.4%	88.7%	99.9%		
CCCCc1oc2ccc(NS(C)(=O)=O)cc2c1C(=O)c1ccc(OCCCN(CCCC)CCCC)cc1	7.48	6.73%		7.93%	5.11%	4.81%		
CC1CC2C3CCC4=CC(=O)C=C[C@]4(C)[C@@]3(F)[C@@H](O)C[C@]2(C)[C@@]1(O)C(=O)CO (stereo partly specified)		90.6%	85.8%	102%	115%	56.6%		
CCOCC(O)COc1ccc(NC(=O)CC[S+](C)C)cc1 (stereo unspecified)	84	103%		99.4%	120%	110%		
CN(CCOc1ccc(CC2SC(=O)NC2=O)cc1)c1ccccn1 (stereo unspecified)	98.7	93.4%		60.7%	101%	107%		
COC(=O)Nc1nc2ccc(C(=O)c3ccccc3)cc2[nH]1		97.7%	71%	84.4%	176%	22%		
CN(Cc1cc(Br)cc(Br)c1N)C1CCCCC1	44.4	113%		62.3%	226%	107%		
CCN(C)C(=O)Oc1cccc([C@H](C)N(C)C)c1		17.2%			97.8%	73.8%		
CN1CCN(c2c(F)cc3c(=O)c(C(=O)O)cn4c3c2OCN4C)CC1		95.5%	77.3%	73.2%	170%	117%		
COc1cc(NS(=O)(=O)c2ccc(N)cc2)nc(OC)n1	39.3	96.8%		91%	129%	104%		

Compound	parasite growth, % of DMSO control [1] [%]	parasite growth remaining, % of DMSO control (lower = more inhibition) [2]	parasite growth, % of control (lower = inhibition) [3]	growth, % of control [4]	cell viability, % of control (lower = more cytotoxic) [5]	viability (% of control) [6]	Potency [7]	remaining proliferation (% of control), lower = more inhibition [8]
O[C@@H](CNC[C@H](O)[C@H]1CCc2cc(F)ccc2O1)[C@@H]1CCc2cc(F)ccc2O1		8.23%	19.2%	8.28%	4.81%	2.75%		
O=c1cc(O)c(Cl)c[nH]1	29	122%		21.5%	246%	39.2%		
CC(C)(Sc1cc(C(C)(C)C)c(O)c(C(C)(C)C)c1)Sc1cc(C(C)(C)C)c(O)c(C(C)(C)C)c1	23.4	26.6%		19.1%	48.3%	45.2%		
C[C@@H]1C[C@H]2[C@@H]3CCC4=CC(=O)C=C[C@]4(C)[C@@]3(Cl)[C@@H](O)C[C@]2(C)[C@@]1(OC(=O)c1ccco1)C(=O)CCl		7.88%	10.6%	6.95%	4.47%	6.87%		
CC(=O)Oc1ccccc1C(=O)Nc1ncc([N+](=O)[O-])s1		8.2% [at 57.5 µM]	7.18% [at 57.5 µM]	4.58% [at 57.5 µM]	73% [at 92.2 µM]	38.5% [at 92.2 µM]		
Cc1cc(NS(=O)(=O)c2ccc(N)cc2)no1					56.5%		inactive	
O=C(O)C1CCCN(CCC=C(c2ccccc2)c2ccccc2)C1 (stereo unspecified)		103%	72.1%	101%	145%	127%		
Cc1nnc(C(=O)NC(C)(C)c2nc(C(=O)NCc3ccc(F)cc3)c(O)c(=O)n2C)o1	83.6	91.4%		79.5%	126%	134%		
CC(C)OC(=O)C(C(=O)OC(C)C)=C1SC=CS1	89	117%		91.6%	159%	94.2%		
Oc1c(Cl)cc(Cl)c2cccnc12	123	94.2%		347%	10.5%	9.09%		
CCOC(=O)[C@H](CCc1ccccc1)N[C@H]1CCc2ccccc2N(CC(=O)O)C1=O	9.1	9.11%		11.1%	22.7%	22.3%		
CCCCOc1ccc(CC(=O)NO)cc1	11.6	14.7%		5.4%	37%	29%		
Cc1onc(-c2ccccc2Cl)c1C(=O)N[C@@H]1C(=O)N2[C@@H]1SC(C)(C)[C@@H]2C(=O)O		94.6%		108%	168%	97.4%		
CCN[C@H]1C[C@H](C)S(=O)(=O)c2sc(S(N)(=O)=O)cc21		19.2%		103%	71.7%	102%		
O=C(O)c1ccc(-n2nc(-c3ccccc3O)nc2-c2ccccc2O)cc1		107%	34.2%	94.6%	142%	25.8%		
Nc1[nH]c(=O)ncc1F		104%	158%	699%	87.4%	22.3%		
O=C(NCC1CN(c2ccc(N3CCOCC3=O)cc2)C(=O)O1)c1ccc(Cl)s1 (stereo unspecified)	74.4	94.4%		59.9%	29.6%	48.9%		
CC1=CC(=O)c2ccccc2C1=O								4.17%
CNC(=O)c1cc(Oc2ccc(NC(=O)Nc3ccc(Cl)c(C(F)(F)F)c3)cc2)ccn1								3.29% and 1.23%
